In ChEMBL document CHEMBL3988442, “University of Dundee, Small-Polar-MMV Screening Library” (2021):
The campaign covered roughly 48,000 compounds. About 13,000 (27%) showed an effect of 50% or more. This is one part of the list.

Test system: Wolbachia pipientis
Assay: Anti-Wolbachia Cell-Based Screen
Assay type: functional
Parameters: scale not given: in the data most compounds retested in dose-response had high values
Details: 5 µM

Compound	Percent Effect [%]
CC(C)C1CN(C(=O)c2ccsc2)CCS1 (stereo unspecified)	1.544
O=C(NC1CC1)N1CCC2(CC1)C(=O)NCCN2Cc1ccccc1.O=C(O)C(F)(F)F	-18.73
CC(=O)NCCNC(=O)CNC1CCCN(c2ccc(C)nn2)C1 (stereo unspecified)	88.86
O=C(CCCc1cn[nH]c1)N1CCOCC(O)C1 (stereo unspecified)	-4.397
CN1CCCN(C(=O)c2nc3c(o2)CN(S(C)(=O)=O)C3)CC1	89.92
Cc1ccc2c(c1)C1(CC2)CCN(c2nncs2)CC1	-2.782
Cc1cc(C)c(CNC(=O)N2CCCC2c2cc(C)on2)c(=O)[nH]1 (stereo unspecified)	104.6
O=c1ccc2c([nH]1)CCC(NCc1ccncc1)C2 (stereo unspecified)	106.2
COC(=O)C(O)C1CCN(CCc2ccc(C)cc2)CC1 (stereo unspecified)	-9.232
CN1CCCC1CNC(=O)c1nnn(-c2ccc(F)cc2)c1C1CC1 (stereo unspecified)	-4.807
COCCN1CC2(CCCN(c3ncc(Cl)cc3F)C2)CCC1=O (stereo unspecified)	2.913
Cc1occc1C(=O)N1CCC(C(O)c2ccc(Cl)cc2)CC1 (stereo unspecified)	-7.182
NC(=O)NC(CC(=O)NCCc1cccc(F)c1)c1cccs1 (stereo unspecified)	2.392
CC(C)Cc1ncc2c(n1)CN(c1cc(N3CCCC3)nc(N)n1)C2	-10.3
CCc1nc(C(=O)N2CCCC2)nn1-c1ccccc1Cl	13.32
CN1CCC(Cc2noc(CCc3nc4ccccc4nc3O)n2)CC1	-2.649
CCn1cnnc1CN(C)C(=O)c1cc(COc2cccc(F)c2)[nH]n1	-21.78
CC(C)N1C[C@@H]2CN(C(=O)NCc3ccccc3)CCC[C@]2(C(=O)O)C1.O=C(O)C(F)(F)F	-4.508
CS(=O)(=O)NCc1ncn2c1CN(C(=O)C1CCCO1)CCC2 (stereo unspecified)	106.6
O=C(Cn1ccnc1)N1C[C@@H]2CC[C@H](Oc3ccc(Cl)cc3)[C@@H]2C1	109.7
CC(C)n1nccc1NC(=O)NCCc1nc2ccc(F)cc2n1C	-24.15
Cn1cc(N2C(=O)CC[C@@H]3[C@H]2CCN3C(=O)c2cscn2)cn1.O=C(O)C(F)(F)F	-22.63
CCn1ncc2c1C(COC)N(C(=O)c1cccs1)CC2.O=C(O)C(F)(F)F (stereo unspecified)	114.8

Compound	Percent Effect [%]
NC(=O)CN1CCCC1c1ccccc1Br (stereo unspecified)	-4.067
CN(C)Cc1nn(C)c2c1CCN(S(=O)(=O)c1cccs1)C2	12.48
CCN1CCN(CC(=O)N2CCOC(Cc3ccc(OC)cc3)C2)CC1 (stereo unspecified)	-7.63
CC[C@H]1N(CC2CCOCC2)CCC[C@]12CCC(=O)N2.O=C(O)C(F)(F)F	-18.34
Cc1c(CNCCCOc2cccnc2)c2ccccc2n1CC(N)=O	-2.741
CNC(=O)N1CC[C@@H]2CN(Cc3ccccc3)S(=O)(=O)[C@@H]2CC1	102
CC(C)C(C)N1Cc2cccc(NCC(=O)N(C)C)c2C1 (stereo unspecified)	11.84
CCN(C(=O)Cc1ccc(NCc2nccn2C)cc1)c1ccccc1	-5.228
O=C1O[C@@H]2CN(Cc3ccccc3F)C[C@@H]2N1CCCN1CCOCC1	2.415
O=C(NC1CCC1)c1n[nH]c2c1CNCC2	-9.631
O=S(=O)(NCC1COCCO1)c1ccc(C2CCCCC2)cc1 (stereo unspecified)	-20.85
Cn1cc(C(=O)N2CCN(c3ccccc3)CC2)ccc1=O	-6.133
CC(C)Nc1nc(O)cc(C(C)n2ncc3ccccc3c2=O)n1 (stereo unspecified)	144.2
COc1cc(F)c(NCc2nc3ccccc3n2C)cc1OC	108.7
c1ccc(CCCN2CCN(CCn3cncn3)CC2)cc1	3.655
OC[C@@H]1CCCN1c1nccc(-c2c[nH]nc2-c2ccncc2)n1	132.9
COC(=O)[C@@H](NC(=O)c1coc(COc2cccc(F)c2F)n1)C(C)C	-36.4
Cc1cccc(C)c1OCCNC(=O)NC(C)c1nncn1C (stereo unspecified)	5.116
CCC(=O)N1CCN(C)C(=O)C(Cc2ccccc2-c2cccs2)C1 (stereo unspecified)	157.1
Fc1ccc(CCC2CCCN(Cc3c[nH]cn3)C2)c(F)c1 (stereo unspecified)	-3.071
Cc1nc(CNC(=O)NCc2ccc(OCC3CC3)nc2)cs1	-6.746
CN(C)C(=O)CN1C(=O)CO[C@@H]2CN(c3ccccn3)C[C@H]21.O=C(O)C(F)(F)F	-2.034
CN(C)C1COC2(CCN(S(=O)(=O)c3ccc(F)cc3)CC2)C1.O=C(O)C(F)(F)F (stereo unspecified)	-7.314

Compound	Percent Effect [%]
O=C(Nc1nccs1)N(CCO)Cc1ccsc1	-2.808
Cn1cc(C(=O)NCCC(=O)N2CCCCC2)c(-c2cccnc2)n1	-19.31
COCC(C)NC(=O)CCCn1cnc2ccccc2c1=O (stereo unspecified)	133.1
CC(Nc1ccn(Cc2ccccn2)n1)C(=O)NC(C)(C)C (stereo unspecified)	22.79
O=C(C1CCOCC1)N1CCO[C@H]2[C@@H](OCc3ccncc3)CC[C@@H]21	-9.852
Cc1cc(=O)n(CC(=O)Nc2ccc(Cl)cc2)nc1C	-24.72
Cc1nc(O)cc([C@@H]2CN(C(=O)C3CC3)C[C@H]2c2ccccc2F)n1	114.1
Cc1ccc(N2CCCC(NCCS(C)(=O)=O)C2)nn1 (stereo unspecified)	2.432
c1cnnc(N2CCCC2CNc2ncnc3c2CCC3)c1 (stereo unspecified)	2.71
CC(C)N1CC(c2ncc(-c3ccc4c(c3)OCCO4)[nH]2)CC1=O (stereo unspecified)	5.292
N#Cc1ccc(CN2CCCN(C(=O)CCn3cncn3)CC2)cc1	-4.749
Cc1cc(-c2cncnc2)nc(C2CCCN2S(C)(=O)=O)n1 (stereo unspecified)	120.6
CC1=C(c2ccc(F)cc2)S(=O)(=O)N=C1N1CCc2ccccc21	117.2
COc1cc(CC(O)CC#N)c(OC)c2c1OCO2 (stereo unspecified)	-11.73
c1cc(CNc2ncc(-c3cnccn3)c(C3CC3)n2)ccn1	244.3
CC(C)CN1CCC(NC(=O)c2ccc(F)cc2I)CC1	2.48
O=C(O)C(F)(F)F.c1ccc(OC2COC3(CCN(Cc4ccccn4)CC3)C2)cc1 (stereo unspecified)	-3.872
O=C(c1ccnnc1)N1CCCn2nnc(COCC3CC3)c2C1	-17.91
COCCNC(=O)Cn1c(-c2ccc(F)cc2)nc(C)c(CCO)c1=O	103.8
CCc1nc(CC(=O)N2CCC(C(=O)N(CC)CC)CC2)cs1	9.803
CCCNC(=O)CSCc1ccc(S(=O)(=O)N(C)C)o1	-0.4398
Cc1cc(N2CCC3(CCCN(CCO)C3=O)C2)nc2cc(Cl)ccc12 (stereo unspecified)	98.58
NC(=O)C1CCCN1CCCc1ccc(Cl)cc1 (stereo unspecified)	-0.6682

Compound	Percent Effect [%]
CC(C)OCCS(=O)(=O)NC1CCN(C2CCCC2)C1 (stereo unspecified)	-4.658
CCSCCC(=O)Nc1ncn(CC(=O)NCc2ccccc2)n1	1.311
CCNC(=O)c1ccoc1CN1c2ccccc2CC1C (stereo unspecified)	-6.269
CCc1cnc(N2C[C@H]3CCCC(N(C)Cc4ccccn4)[C@H]3C2)nc1 (stereo partly specified)	-24.97
COc1cc(CN(C)C(=O)Nc2cc(C)on2)ccc1SC	-6.064
COc1ccc(CNc2nc(C3CC3)no2)cc1OC	-4.91
COc1ccc(CCNC2CCCN(c3ccc(C)nn3)C2)cc1 (stereo unspecified)	-3.788
CN(C)C(=O)CN1CCO[C@H]2CN(Cc3cccc(F)c3)C[C@H]21	99.44
CN(C)C1CCN(C(=O)C2SCCc3ccccc32)CC1 (stereo unspecified)	-22.58
CCS(=O)(=O)N1Cc2cncn2CC(C(=O)NCC2CC2)C1 (stereo unspecified)	119.2
Cc1nc(C)c(C(=O)Nc2cccc(CN3CCC(CO)CC3)c2)o1	118.5
Cc1cc(C(=O)NCC2(C(N)=O)CCOCC2)nn1C(C)(C)C	9.321
CCOc1nc2cccnc2n(CC(=O)NCCOC)c1=O	-3.624
O=C(Cc1noc2ccccc12)N1CCCC1c1noc(C2CC2)n1 (stereo unspecified)	8.423
COc1ccccc1N1CC(NC(=O)c2cc(C(C)C)nn2C)CC1=O (stereo unspecified)	186.5
O[C@@H]1CN(c2nc3ccccc3s2)CC[C@H]1c1ccc2c(c1)OCO2	110.1
O=C(CCc1ccncc1)NCCOc1ncc(Cl)cc1Cl	-8.284
CN(C)c1ccc(CNC2=NCCCN2)cc1.I	13.13
O=C(c1cccc2c1OCO2)N1CCCC1Cn1cccn1 (stereo unspecified)	-0.6849
CCCc1cc(NC2CCc3ncnn3C2)n2ncnc2n1 (stereo unspecified)	-15.24
CCCN1CCC(NC(=O)Nc2ccc(OC)c(OC)c2)CC1	8.494
COc1cc2c(cc1CNC(=O)C(C)n1ccnc1C(C)C)OCCO2 (stereo unspecified)	-1.746
Cc1cc(F)ccc1NS(=O)(=O)c1cc2c(c(C(=O)O)c1)OCCO2	118

Compound	Percent Effect [%]
c1coc(-c2[nH]c3ncccc3c2CN2CCCOCC2)c1	122.9
CC(C)C(=O)N1CCC(c2nc(O)cc(-c3ccncc3)n2)CC1	-8.577
Cc1ccc(C2CSCCN2CC(=O)N2CCOCC2)cc1 (stereo unspecified)	2.726
CCC(=O)NCc1ccccc1Cn1ccnc1	2.122
CC(Oc1ccc(F)c(F)c1)C(=O)N(CC(N)=O)C1CCCC1 (stereo unspecified)	5.493
Cc1nccc(-c2cccc(NCC(=O)N3CCc4sccc4C3)c2)n1	-3.121
CCCN1CCCN(C(=O)C(CC)N2CCCC2=O)CC1 (stereo unspecified)	-5.426
Cc1nncn1CCNC(=O)C(C)(C)c1cccc(Cl)c1	-9.762
Cn1cc(C(=O)OCC(N)=O)c(-c2ccc(F)cc2F)n1	-2.814
Cc1cc(C2CCCN2Cc2ccc(S(=O)(=O)N(C)C)o2)on1 (stereo unspecified)	125.1
Fc1cccnc1CN1CCCCC1c1ccn2ccnc2n1 (stereo unspecified)	6.686
CN(C)CC1CN(c2ccc(C#N)cn2)CCO1 (stereo unspecified)	-4.596
CC(C)NC(=O)c1cc(-c2ccc(S(C)(=O)=O)cc2)c2cnn(C)c2n1	110.4
Cc1ccc(F)cc1C(=O)OCC1CCCN1C(N)=O (stereo unspecified)	7.06
COc1cccc(CCN2C[C@H]3CCNCC[C@H]3S2(=O)=O)c1.O=C(O)C(F)(F)F	12.24
CCOC1CC2(CCN(C(=O)COC)CC2)c2cc(C)ccc21 (stereo unspecified)	10.7
CCOc1ccc(C(=O)N2CCCC2c2c(C)nn(C)c2Cl)cn1 (stereo unspecified)	128
CC(C)(C)c1ncc(C(=O)NCCNC(=O)c2ccco2)s1	107.2
CC(C)CNC(=O)[C@H]1CCS(=O)(=O)[C@@H]2CN(Cc3ccc(F)cc3)C[C@H]12.O=C(O)C(F)(F)F	118.4
